SENP7 block: inhibitors of human SENP7 protease. AID 434973. inhibition, % at 5 µM. Q9BQF6. 330,000 tested, 1.5% active. recombinant SENP7, Z-RLRGG-aminoluciferin luminescence, 40 min;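 active means inhibition above about 50% at the single test dose, limit read from the data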;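 further: plate controls were DMSO with enzyme for no effect and no enzyme buffer wells for full effect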
SENP6 block: blocks the human protease SENP6. Q9GZR1. Recombinant SENP6 catalytic domain, aminoluciferin luminescence. inhibition, % at 10 µM. 330,000 tested, 1.8% active;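 active means inhibition above about 50% at the single tested dose, limit read from the data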;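 further: plate controls were DMSO wells with enzyme for no effect and DMSO wells lacking enzyme for full effect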
SENP8 block-1: blocks human SENP8 cleavage of Nedd8 substrate; recombinant SENP8, Nedd8 substrate fluorescence; inhibition, % at 20 µM; 360,000 tested, 0.64% active; in the data active means inhibition mostly above about 40%, no sharp cut-off; inactive means mostly below about 27%
Target sequence (Q96LD8 whole entry, looked up): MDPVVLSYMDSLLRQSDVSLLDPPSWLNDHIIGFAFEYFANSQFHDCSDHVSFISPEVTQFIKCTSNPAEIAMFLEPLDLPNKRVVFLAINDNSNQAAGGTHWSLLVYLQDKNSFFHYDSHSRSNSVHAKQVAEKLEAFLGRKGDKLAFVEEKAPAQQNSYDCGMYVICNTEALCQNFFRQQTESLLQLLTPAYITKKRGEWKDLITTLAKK
C8 TRAIL sens: sensitizes caspase-8 expressing cells to TRAIL | NB7+C8 cells + TRAIL, ATPlite viability luminescence | inhibition (viability loss, TRAIL sensitization), % at 10 µM | 360,000 tested, 1% active;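 active means compounds causing at least 50% loss of cell viability in the single-dose screen, relative to plate controls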
PPC-1+TRAIL kill: compounds killing PPC-1 cancer cells with TRAIL present (potentiator screen, no TRAIL-free arm) | PPC-1 cells + TRAIL, ATPLite viability luminescence | 220,000 tested, 0.41% active | AID 1443 | cell killing (% activity), % at 4 µM or 5 µM;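 active means cell killing above 50% in the first pass at 4 µM, then a duplicate retest at 5 µM averaging 50% or more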;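 further: plate controls were cells with TRAIL plus DMSO for no effect and medium-only wells lacking cells for full effect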
SENP8 block-2: SENP8 protease inhibition | purified SENP8, Z-RLRGG-aminoluciferin cleavage, luminescence | 330,000 tested, 1.2% active | Q96LD8 | AID 2540 | inhibition, % at 10 µM; in the data active means inhibition above about 50%
An asterisk follows results filed as active; i = inactive; · = not tested or not shown. Hits are enriched below; roughly 3% of the tested compounds scored in any of these assays.

SMILES	SENP7 block	SENP6 block	SENP8 block-1	C8 TRAIL sens	PPC-1+TRAIL kill	SENP8 block-2
CCCC(=O)NC(c1ccco1)c1cc([N+](=O)[O-])c2cccnc2c1O (stereo unspecified)	7.3	15.3	53.3*	5.3	3.8	5.8
CCn1c(CC(=O)Nc2ccccc2C)nnc1SCC(=O)NC1CCCC1	2.9	-5.8	11.9	-7.1	·	0.6
CCCCCCn1c(O)c(/C=C2\C=NN=C2c2ccccc2)sc1=S	-1.9	-4.7	42.2*	27.7	13.9	-4.9
CCOC(=O)c1ccccc1NC(=O)Cc1ccc(OC)c(S(=O)(=O)N2CCOCC2)c1	1.9	0.8	-45.9	-1.3	·	5.5
Fc1c(F)c(F)c(CSc2nc3ccccc3[nH]2)c(F)c1F	4.4	-2.0	26.3	9.9	2.0	-4.8
CC(O)CC(=O)OC[C@]12CC[C@H]3[C@@](C)(CC[C@H]4C(C)(C)CCC[C@]34C)[C@@H]1CC(C1=CC(=O)OC1O)O2 (stereo partly specified)	·	·	5.9	86.2*	·	·
CC(Oc1ccccc1)C(=O)N(CCC1=CCCCC1)c1c(N)n(Cc2ccccc2)c(=O)[nH]c1=O (stereo unspecified)	11.3	-9.7	-12.5	8.1	·	-12.3
NC(Cc1ccc(Cl)cc1)c1csc(NC(=O)NCC2CCCCC2)n1 (stereo unspecified)	·	·	18.3	86.0*	·	·
CC(OC(=O)c1cccnc1Cl)C(=O)Nc1ccc2c(c1)OCO2 (stereo unspecified)	-4.6	-2.3	22.7	10.3	·	-5.7
CC(=O)c1sc(NC(=O)c2ccc(C(C)(C)C)cc2)nc1C	-1.1	-15.1	-31.8	54.8*	26.9	-19.4
Nc1cnnc(N/N=C\c2ccccc2)c1Cl	20.7	8.1	-53.8	48.7*	·	-0.7
O=S(=O)(Nc1nc2ccccc2nc1N1CCc2ccccc2C1)c1ccc(Br)cc1	·	·	-297.1	61.0*	56.4*	·
COC(=O)c1c(-c2ccccc2)csc1NC1=NS(=O)(=O)c2ccccc21	5.2	4.7	-188.5	73.5*	39.7	1.7
O=C(O)c1ccc(N/N=C/c2ccc3nccnc3c2)cc1	100.5*	98.0*	16.0	27.2	23.4	97.1*
COc1ccc(-c2cc(-c3ccc(OC)cc3)c(C#N)c(SC)n2)cc1	0.7	-33.1	i	9.5	3.0	2.2
CCOC(=O)c1sc2nc(-c3ccccc3)ccc2c1N	45.2	19.1	-369.3	77.0*	58.1*	-3.5
C=CCOn1c(C)c(C(C)=O)c2c3no[n+]([O-])c3ccc21	-0.8	-9.5	15.4	59.8*	11.7	1.9
COc1ccc(/C=N/NC(=O)c2cccc(NC(C)=O)c2)c(OC)c1	-3.3	-2.5	-112.4	-1.7	·	25.4
NS(=O)(=O)c1ccc(N/C=C/C(=O)c2ccc(Br)cc2)cc1	3.3	-5.8	-284.6	9.7	-1.2	-0.4
Cc1cc(C)c2nc(C)cc(N/N=C/c3ccc(O)cc3)c2c1	-1.1	1.1	-304.1	81.4*	·	3.4
CC1=NNC(=O)/C1=C\c1cn(-c2ccccc2)nc1-c1ccc(Cl)cc1	-0.8	-15.7	7.5	87.1*	1.7	-7.0
C#CCSc1nnc(-c2ccc(C)cc2)o1	19.2	27.9	28.8	90.1*	17.2	-2.7
Clc1nc(Cl)c2ncn(-c3ccccc3)c2n1	·	·	-2.6	65.0*	·	·
N#C/C(=N\Nc1ccc(Cl)cc1)C(=O)c1ccccc1	0.2	40.0	45.5*	36.3	20.7	8.3
CC(=O)c1sc(NC(=O)CN2C(=O)C3CCCCC3C2=O)nc1-c1ccccc1 (stereo unspecified)	-0.3	-2.8	8.8	11.2	·	-1.5
SMILES	SENP7 block	SENP6 block	SENP8 block-1	C8 TRAIL sens	PPC-1+TRAIL kill	SENP8 block-2
CC(C)CC(=O)Nc1nnc(S(=O)(=O)N2CCCCCC2)s1	-3.7	-14.4	-5.8	-0.3	·	11.8
Cc1ccc(S(=O)(=O)N2C[C@H]3[C@H]4C(=O)N(c5ccccc5)C(=O)[C@H]4CC(=O)[C@H]3[C@@H]2c2cccc3ccccc23)cc1	·	·	16.4	-7.2	·	·
COc1ccc(C(=O)Nc2cccc(C)n2)cc1S(=O)(=O)N1CCCc2ccccc21	·	·	14.6	10.8	·	·
COC(=O)c1sccc1NC(=O)Nc1ccccc1F	97.5*	69.6*	7.4	-2.3	17.0	88.4*
CCOC(=O)c1cnc2c(Cl)c(Cl)ccc2c1N1CCN(C)CC1	-2.7	-11.7	-4.4	58.7*	8.0	-3.2
O=C(O)c1ccccc1C(=O)N1CCN(c2ccccc2)CC1	4.9	-5.0	6.5	-4.1	5.5	-0.6
O=C(N/N=C/C(Br)=C/c1ccccc1)C(O)c1ccccc1 (stereo unspecified)	-8.4	-23.0	21.0	8.6	13.1	-6.5

Screening data deposited in PubChem by Sanford-Burnham Center for Chemical Genomics.
